Our source for the outcome and AC50 values is PubChem BioAssay (EPA / NIEHS).

Active and inactive are the calls of the source. How the source made its calls: active means hit-call score of the fitted dose curve at least 0.9, where 1 is the maximum; inactive means score below 0.9.

What is called AC50 is the midpoint of the concentration-response curve, whichever way the signal moves.

Holding throughout (details): mRNA level, 48 h; actives raise or lower the signal
Read-out in assay [1]: adenosine kinase (ADK) gene, ADK (gene 132)
The experiment in a line: LTEA_HepaRG_ADK: Life Technologies and Expression Analysis (LTEA) Assay for adenosine kinase (ADK) gene using HepaRG (AID 2283471). The procedure, abridged:
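Read-out is ADK transcript level measured by qRT-PCR and normalised to three housekeeping genes. Cells are human HepaRG, dosed for 48 h at up to 100 uM in 0.5% DMSO. Gain or loss of signal is fitted against DMSO controls.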

Read-out in assay [2]: Alpha-fetoprotein (AFP) gene, AFP (gene 174)
The experiment in a line: LTEA_HepaRG_AFP: Life Technologies and Expression Analysis (LTEA) Assay for Alpha-fetoprotein (AFP) gene using HepaRG (AID 2283472). The procedure, abridged: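 AFP transcript measured by TaqMan qRT-PCR with three housekeeping genes for normalization, after 48 h chemical treatment of HepaRG cells (top 100 uM, half-log steps, 0.5% DMSO). Gain or loss fitted against vehicle.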

Read-out in assay [3]: BCL2L11 (gene 10018)
The experiment in a line: LTEA_HepaRG_BCL2L11: Life Technologies and Expression Analysis (LTEA) Assay for Bcl-2 (BCL2L11) gene using HepaRG (AID 2283473). A digest of the protocol: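 Differentiated human HepaRG cells were exposed 48 h in serum-free induction medium to eight half-log concentrations up to 100 uM in 0.5% DMSO, in duplicate. BCL2L11 mRNA was quantified by TaqMan qRT-PCR, normalized to ACTB, GAPDH and POLR2A; induction or repression fitted versus DMSO.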

Read-out in assay [4]: Bcl-2 (BID) gene, BID (gene 637)
The experiment in a line: LTEA_HepaRG_BID: Life Technologies and Expression Analysis (LTEA) Assay for Bcl-2 (BID) gene using HepaRG (AID 2283476). The procedure, abridged:
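Duplicate 48 h treatments of HepaRG cells in serum-free induction medium spanned 100 uM downward in half-log steps, 0.5% DMSO. Transcript change quantified by qRT-PCR against three housekeeping genes, fitted up or down versus DMSO.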

Read-out in assay [5]: Cytochrome P450 (CYP24A1), CYP24A1 (gene 1591)
The experiment in a line: LTEA_HepaRG_CYP24A1: Life Technologies and Expression Analysis (LTEA) Assay for Cytochrome P450 (CYP24A1) using HepaRG (AID 2283478). The procedure, abridged:
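HepaRG cells plated 48 h, then exposed in duplicate in serum-free induction medium for 48 h to 8-point half-log series from 100 uM in 0.5% DMSO. CYP24A1 mRNA by Fluidigm qRT-PCR, normalized to ACTB, GAPDH, POLR2A; bidirectional fit versus DMSO.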

Read-out in assay [6]: cysteine-aspartic acid protease (CASP8), CASP8 (gene 841)
The experiment in a line: LTEA_HepaRG_CASP8: Life Technologies and Expression Analysis (LTEA) Assay for cysteine-aspartic acid protease (CASP8) using HepaRG (AID 2283480). A digest of the protocol: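 qRT-PCR readout of CASP8 mRNA, normalized to three housekeeping genes, after 48 h chemical exposure of HepaRG cells; 8-point half-log series, top 100 uM, 0.5% DMSO vehicle. Bidirectional curve fitting against DMSO baseline.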

Read-out in assay [7]: Cytochrome P450 (CYP2B6), CYP2B6 (gene 1555)
The experiment in a line: LTEA_HepaRG_CYP2B6: Life Technologies and Expression Analysis (LTEA) Assay for Cytochrome P450 (CYP2B6) using HepaRG (AID 2283481). The procedure, abridged:
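Differentiated human HepaRG cells in serum-free induction medium, dosed in duplicate for 48 h over 8 half-log concentrations topping at 100 uM (0.5% DMSO). CYP2B6 mRNA measured by TaqMan qRT-PCR, normalized to ACTB, GAPDH, POLR2A; bidirectional fit versus DMSO.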

Read-out in assay [8]: Cytochrome P450 2C19 (Homo sapiens) (UniProt P33261)
Briefly: LTEA_HepaRG_CYP2C19: Life Technologies and Expression Analysis (LTEA) Assay for CYP2C19 using HepaRG (AID 2283482). A digest of the protocol: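 Differentiated HepaRG cells in serum-free induction medium exposed 48 h in duplicate, 8 concentrations from 100 uM by half-log steps in 0.5% DMSO. CYP2C19 mRNA measured by TaqMan qRT-PCR, normalized to ACTB, GAPDH, POLR2A. Bidirectional fit versus DMSO.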

Read-out in assay [9]: CYP2C8 (gene 1558)
The experiment in a line: LTEA_HepaRG_CYP2C8: Life Technologies and Expression Analysis (LTEA) Assay for CYP2C8 using HepaRG (AID 2283483). The procedure, abridged:
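HepaRG (human liver line), 48 h chemical exposure, 8-pt half-log series from 100 uM, 0.5% DMSO vehicle. Readout: CYP2C8 transcript by qRT-PCR, housekeeping-normalized. Bidirectional fit vs DMSO baseline.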

Read-out in assay [10]: CYP2C9 (gene 1559)
Briefly: LTEA_HepaRG_CYP2C9: Life Technologies and Expression Analysis (LTEA) Assay for CYP2C9 using HepaRG (AID 2283484). The procedure, abridged:
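HepaRG, 48 h dosing, 8-pt half-log series, top 100 uM, 0.5% DMSO vehicle. Read-out: CYP2C9 transcript by TaqMan qRT-PCR, housekeeping-normalized (ACTB/GAPDH/POLR2A). Gain or loss fitted vs DMSO baseline.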

Read-out in assay [11]: CYP4A11 (gene 1579)
The experiment in a line: LTEA_HepaRG_CYP4A11: Life Technologies and Expression Analysis (LTEA) Assay for CYP4A11 using HepaRG (AID 2283486). A digest of the protocol:
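Differentiated HepaRG cells, 48 h after plating, exposed in duplicate for 48 h to 8 half-log concentrations up to 100 uM in 0.5% DMSO in serum-free induction medium. CYP4A11 mRNA measured by TaqMan qRT-PCR, normalized to ACTB, GAPDH and POLR2A.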

Read-out in assay [12]: Cytochrome P450 3A4 (Homo sapiens) (UniProt P08684)
The experiment in a line: LTEA_HepaRG_CYP3A4: Life Technologies and Expression Analysis (LTEA) Assay for CYP3A4 using HepaRG (AID 2283487). The procedure, abridged:
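HepaRG, 48 h exposure, 8-pt CRC from 100 uM (half-log), 0.5% DMSO, duplicates; serum-free induction medium. Readout: CYP3A4 mRNA, qRT-PCR, ACTB/GAPDH/POLR2A normalization. Bidirectional fit vs DMSO.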

Read-out in assay [13]: DNA damage-inducible transcript 3 (DDIT3), DDIT3 (gene 1649)
The experiment in a line: LTEA_HepaRG_DDIT3: Life Technologies and Expression Analysis (LTEA) Assay for DNA damage-inducible transcript 3 (DDIT3) using HepaRG (AID 2283488). The procedure, abridged:
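DDIT3 transcript was quantified by qRT-PCR with ACTB/GAPDH/POLR2A normalization after 48 h chemical treatment of differentiated HepaRG cells in 0.5% DMSO. Dosing was eight-point, half-log, top 100 uM, duplicate wells. Curves fitted bidirectionally versus DMSO.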

Read-out in assay [14]: Pro-epidermal growth factor (Homo sapiens) (UniProt P01133)
Briefly: LTEA_HepaRG_EGF: Life Technologies and Expression Analysis (LTEA) Assay for Epidermal growth factor (EGF) using HepaRG (AID 2283489). The procedure, abridged:
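HepaRG cells (~100,000/well, 48 h pre-culture) exposed in duplicate for 48 h in serum-free induction medium to 8 half-log concentrations up to 100 uM in 0.5% DMSO. EGF mRNA by qRT-PCR, normalized to ACTB/GAPDH/POLR2A; bidirectional fit versus DMSO.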

Read-out in assay [15]: Cytochrome P450 (CYP1A2), CYP1A2 (gene 1544)
The experiment in a line: LTEA_HepaRG_CYP1A2: Life Technologies and Expression Analysis (LTEA) Assay for Cytochrome P450 (CYP1A2) using HepaRG (AID 2283479). The procedure, abridged:
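Differentiated human HepaRG cells in serum-free induction medium exposed 48 hours in duplicate to 8 half-log concentrations from 100 uM, 0.5% DMSO. CYP1A2 mRNA quantified by qRT-PCR, normalized to ACTB, GAPDH and POLR2A; bidirectional fitting versus DMSO.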

Read-out in assay [16]: CYP2E1 (gene 1571)
Briefly: LTEA_HepaRG_CYP2E1: Life Technologies and Expression Analysis (LTEA) Assay for CYP2E1 using HepaRG (AID 2283485). A digest of the protocol: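 CYP2E1 transcript measured by Fluidigm qRT-PCR against three housekeeping genes in human HepaRG cells treated 48 h (top 100 uM, half-log steps, 0.5% DMSO vehicle). Gain or loss fitted relative to DMSO baseline.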

Read-out in assay [17]: Caspase-3 (Homo sapiens) (UniProt P42574)
Briefly: LTEA_HepaRG_CASP3: Life Technologies and Expression Analysis (LTEA) Assay for cysteine-aspartic acid protease (CASP3) using HepaRG (AID 2283477). A digest of the protocol:
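Differentiated HepaRG cells, plated 48 h, were treated in duplicate in serum-free induction medium for 48 h with eight half-log concentrations up to 100 uM in 0.5% DMSO. CASP3 mRNA measured by qRT-PCR, normalized to ACTB, GAPDH, POLR2A.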

Cytochrome P450 2C19 (Homo sapiens), sequence (P33261 whole entry, looked up): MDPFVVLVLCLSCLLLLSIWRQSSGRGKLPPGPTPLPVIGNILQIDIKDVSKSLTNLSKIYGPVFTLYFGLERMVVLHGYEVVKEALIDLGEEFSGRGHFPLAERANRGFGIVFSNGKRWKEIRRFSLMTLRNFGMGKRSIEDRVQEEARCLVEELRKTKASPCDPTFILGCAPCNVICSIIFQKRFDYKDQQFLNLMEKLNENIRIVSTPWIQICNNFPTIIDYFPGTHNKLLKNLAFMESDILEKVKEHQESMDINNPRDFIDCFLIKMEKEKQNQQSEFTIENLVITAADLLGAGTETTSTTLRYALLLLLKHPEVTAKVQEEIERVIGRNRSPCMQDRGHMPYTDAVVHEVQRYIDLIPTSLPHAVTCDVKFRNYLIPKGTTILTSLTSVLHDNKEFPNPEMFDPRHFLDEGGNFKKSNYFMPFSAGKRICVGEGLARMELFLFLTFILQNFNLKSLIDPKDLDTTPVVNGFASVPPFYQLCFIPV
Cytochrome P450 3A4 (Homo sapiens), sequence (P08684 whole entry, looked up): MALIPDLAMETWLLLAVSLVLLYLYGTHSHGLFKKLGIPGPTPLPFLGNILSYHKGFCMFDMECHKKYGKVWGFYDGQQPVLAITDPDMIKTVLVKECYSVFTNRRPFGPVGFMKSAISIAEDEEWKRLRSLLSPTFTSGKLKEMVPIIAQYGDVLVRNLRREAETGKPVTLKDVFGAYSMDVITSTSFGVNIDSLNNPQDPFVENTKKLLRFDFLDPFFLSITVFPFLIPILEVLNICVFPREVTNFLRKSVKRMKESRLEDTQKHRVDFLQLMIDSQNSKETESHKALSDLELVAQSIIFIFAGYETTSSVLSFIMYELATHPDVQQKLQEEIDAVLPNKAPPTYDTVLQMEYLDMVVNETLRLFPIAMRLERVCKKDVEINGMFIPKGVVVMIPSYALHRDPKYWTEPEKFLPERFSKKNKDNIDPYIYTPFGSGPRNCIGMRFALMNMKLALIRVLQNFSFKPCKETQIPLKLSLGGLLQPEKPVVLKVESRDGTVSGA
Caspase-3 (Homo sapiens), sequence (P42574 whole entry, looked up): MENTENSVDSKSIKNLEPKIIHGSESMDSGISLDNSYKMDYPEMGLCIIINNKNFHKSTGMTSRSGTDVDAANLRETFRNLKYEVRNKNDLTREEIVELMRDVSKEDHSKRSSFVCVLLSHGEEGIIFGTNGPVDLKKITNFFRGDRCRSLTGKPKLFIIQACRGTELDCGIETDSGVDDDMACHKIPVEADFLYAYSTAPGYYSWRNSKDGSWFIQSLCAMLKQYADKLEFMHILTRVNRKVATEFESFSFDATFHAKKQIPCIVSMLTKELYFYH

For `CC(C)OC(=O)Nc1cccc(Cl)c1`, the compound was called inactive in [1], in assay [2], in [3], in [5], in assay [6] and in assay [8]. Further, the compound was classed as inactive in [9], in assay [10], in assay [11], in [12], in [13] and in assay [14]. The figures for the AC50 in [4] and in assay [7] were 7.78 µM (active) and 50 µM (active), respectively.

For the compound `N#CN`, the compound was classed as inactive in assay [1], in assay [2], in assay [3], in [4], in [5] and in assay [15]. The result in assay [6], in [7], in [8], in assay [9], in [10] and in assay [16] was inactive. The outcome in [11], in [12], in assay [13] and in assay [14] was inactive.

On to `CC1(C)C(C=C(Cl)Cl)C1C(=O)OC(C#N)c1ccc(F)c(Oc2ccccc2)c1` (stereo unspecified), for which the compound was called inactive in [1], in [2], in [3], in assay [4], in [5] and in assay [6]. The call in assay [11] and in assay [13] was inactive. The AC50 in assay [7] is 18.4 µM (active); in assay [8] it was 20.7 µM (active); in [9], 17.1 µM (active); in assay [10], 14 µM (active); in assay [16], 55.3 µM (active); in [12], 10.9 µM (active). Further, the AC50 in assay [14] is 61.4 µM (active).

For the compound `CCOCN(C(=O)CCl)c1c(C)cccc1CC`, the compound was called inactive in [1], in [4], in assay [5], in assay [6], in [12] and in assay [13]. The result in [14] was inactive. The AC50 in assay [2] was 93.3 µM (active); in assay [3], 67.5 µM (active); in assay [7], 0.077 µM (active); in [8], 89.5 µM (active); in [9], 83.6 µM (active); in [10] it was 80.2 µM (active). Further, the values for the half-maximal activity concentration (AC50) in assay [16] and in assay [11] were 81.3 µM (active) and 83.5 µM (active), respectively.

With `Cc1[nH]c(=O)n(C(C)(C)C)c(=O)c1Cl`, the result in assay [1], in [2], in assay [3], in [4], in assay [5] and in assay [6] was inactive. For the same compound, the result in assay [9], in assay [10], in assay [11], in [12], in assay [13] and in [14] was inactive. Further, the AC50 in [7] is 15.6 µM (active); in assay [8], 31.1 µM (active); in [16] it was 37 µM (active).

Turning to `O=C(O)CCCOc1ccc(Cl)cc1Cl`, the AC50 is 50.8 µM (active) in assay [1]; 15.2 µM (active) in assay [7]; 14 µM (active) in [8]; 14.6 µM (active) in assay [9]; 10.1 µM (active) in [11]. Besides, the outcome in assay [2], in [3], in assay [4], in assay [17], in assay [5] and in assay [6] was inactive. Besides, the compound was called inactive in [10], in assay [16], in assay [12], in [13] and in assay [14].
